In PubChem BioAssay (NCI):
The panel holds about 83,000 compounds, 20% with a hit somewhere; the sample as a whole holds those more often.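 Compound tested at a single concentration for 48 hours in 96-well plates; a percent growth value below 10 was scored as active.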 Activity calls are given as the source filed them.

Columns and labels:
Assay in all cases: NCI-60 one-dose screen, 48 h (100 = growth as untreated, 0 = no growth, -100 = all killed)
Settings in all cases: 10 µM unless noted
NCI-H23 lung = tested on: NCI-H23 lung
NCI-H226 lung = tested on: NCI-H226 lung
NCI-H322M lung = tested on: NCI-H322M lung
HOP-62 NSCLC = tested on: HOP-62 NSCLC
NCI-H460 lung = tested on: NCI-H460 lung
HOP-92 NSCLC = tested on: HOP-92 NSCLC
NCI-H522 lung = tested on: NCI-H522 lung
A549/ATCC NSCLC = tested on: A549/ATCC NSCLC
786-0 renal = tested on: 786-0 renal
COLO 205 colon = tested on: COLO 205 colon

Measured: growth

CS(=O)(=O)Nc1cncc(-c2ccc3ncnc(NCc4ccccc4)c3c2)c1
inactive: NCI-H23 lung 21.8% | NCI-H226 lung 38.5% | NCI-H322M lung 47.2% | HOP-62 NSCLC 46.5% | NCI-H460 lung 83.3% | NCI-H522 lung 39.4% | A549/ATCC NSCLC 90.1% | 786-0 renal 55% | COLO 205 colon 41.9%
active: HOP-92 NSCLC -12.3%

C/C(=N/O)c1ccc(NC(=O)CSc2nnc(-c3ccc4nc(-c5ccc(Cl)cc5)[nH]c4c3)o2)cc1
inactive: NCI-H226 lung 110% | NCI-H322M lung 55.8% | HOP-62 NSCLC 20.2% | NCI-H460 lung 12.2% | HOP-92 NSCLC 88.7% | A549/ATCC NSCLC 31.8% | COLO 205 colon 122%
active: NCI-H23 lung -18.9% | NCI-H522 lung -16.3% | 786-0 renal -59.9%

Cc1ccc(C(C)C)cc1Oc1cccc(-c2c(-c3ccc(C(F)(F)F)cc3)ncn2C2CCNCC2)n1
active: NCI-H23 lung -89% | NCI-H226 lung -78.4% | NCI-H322M lung -98.4% | HOP-62 NSCLC -82.7% | NCI-H460 lung -84.3% | HOP-92 NSCLC -85.8% | NCI-H522 lung -91.2% | A549/ATCC NSCLC -86.8% | 786-0 renal -90.8% | COLO 205 colon -87.5%

O=C(N/N=C/c1ccc(Cl)cc1)c1ccc(OCc2nc3ccc(Cl)cc3[nH]2)cc1
active: NCI-H23 lung 4.91% | HOP-62 NSCLC -41.6% | NCI-H460 lung -82.3% | NCI-H522 lung 7.51% | A549/ATCC NSCLC -60.1% | 786-0 renal -63.1% | COLO 205 colon 4.04%
inactive: NCI-H226 lung 77.4% | NCI-H322M lung 71.3% | HOP-92 NSCLC 19.6%

COc1cc(CNC(=O)C[C@H](C)CCC=C(C)C)ccc1OCc1cn(-c2ccc(Cl)c(Cl)c2)nn1
inactive: NCI-H23 lung 68.5% | NCI-H226 lung 50.5% | NCI-H322M lung 82.5% | HOP-62 NSCLC 95.7% | NCI-H460 lung 45.5% | HOP-92 NSCLC 51.6% | NCI-H522 lung 61.5% | A549/ATCC NSCLC 46.5% | 786-0 renal 80.4% | COLO 205 colon 53.6%

Cc1ccc(C(=O)Nc2cccc(C(=O)NC(=S)Nc3ccc(S(N)(=O)=O)cc3)c2)cc1
inactive: NCI-H23 lung 76.9% | NCI-H226 lung 67.5% | NCI-H322M lung 87.3% | HOP-62 NSCLC 74.9% | NCI-H460 lung 77.8% | HOP-92 NSCLC 67.5% | NCI-H522 lung 48.6% | A549/ATCC NSCLC 74.7% | 786-0 renal 81.7% | COLO 205 colon 98.4%

CS(=O)(=O)Nc1cc(-c2ccc3ncnc(N4CCc5cc(F)c(Cl)cc54)c3c2)cnc1Cl
active: NCI-H23 lung 4.88% | NCI-H226 lung 8.15% | NCI-H322M lung 8.81% | HOP-92 NSCLC -20.7% | A549/ATCC NSCLC -3.2% | 786-0 renal 4.55% | COLO 205 colon -1.45%
inactive: HOP-62 NSCLC 27.8% | NCI-H460 lung 12.1% | NCI-H522 lung 17.7%

Cc1ccc2c(c1)nc(-c1ccccc1)n2CC(=O)N=Nc1c(O)[nH]c2ccc(Cl)cc12
active: NCI-H23 lung -66% | NCI-H226 lung -53.5% | NCI-H322M lung -53.8% | HOP-62 NSCLC -79.7% | NCI-H460 lung -68.9% | HOP-92 NSCLC -74.2% | NCI-H522 lung -75% | A549/ATCC NSCLC -18.7% | 786-0 renal -92% | COLO 205 colon -87.6%

COc1cc(-c2ccc3ncnc(N4CCc5ccc(Cl)cc54)c3c2)cnc1Cl
inactive: NCI-H23 lung 19.9% | NCI-H226 lung 18.8% | NCI-H322M lung 15.9% | HOP-62 NSCLC 50.2% | NCI-H460 lung 12.4% | NCI-H522 lung 38.6% | A549/ATCC NSCLC 34.7% | 786-0 renal 14.1% | COLO 205 colon 32.1%
active: HOP-92 NSCLC -0.319%

Cc1ccc(Nc2nnc(-c3c[nH]c4ccccc34)o2)c(C)c1
active: NCI-H460 lung 8.57% | NCI-H522 lung -30.4% | 786-0 renal 1.66% | COLO 205 colon -55.5%
inactive: NCI-H23 lung 16.2% | NCI-H226 lung 43.9% | NCI-H322M lung 40.2% | HOP-62 NSCLC 23.2% | HOP-92 NSCLC 21.8% | A549/ATCC NSCLC 12.6%

O=C(CSc1nnc(-c2ccc(-c3nc4ccc(Cl)cc4[nH]3)cc2)o1)Nc1ccc(Br)cc1
active: NCI-H23 lung -34.7% | NCI-H226 lung -46.9% | NCI-H322M lung 9.95% | HOP-62 NSCLC -31.1% | NCI-H460 lung -72.3% | HOP-92 NSCLC -7.8% | NCI-H522 lung -23.3% | A549/ATCC NSCLC -38.9% | 786-0 renal -44.1%
inactive: COLO 205 colon 94.1%

COc1c2c(cc3c1C(CCc1ccccc1)N(C)CC3)OCO2 (stereo not given)
active: NCI-H23 lung 5.64% | NCI-H226 lung -1.8% | NCI-H460 lung 1.55% | HOP-92 NSCLC 1.44% | COLO 205 colon -56.5%
inactive: NCI-H322M lung 28.7% | HOP-62 NSCLC 36.6% | NCI-H522 lung 11.4% | A549/ATCC NSCLC 21.4% | 786-0 renal 12.6%

CC[C@]12C=CCN3CC[C@]4(C(=C(C(=O)OC)C1)Nc1cc(OC)c([C@@H]5[C@H]6O[C@H]6[C@@]6(CC)CC(C(=O)OC)=C7Nc8cc(O)ccc8[C@@]78CCN5[C@@H]68)cc14)[C@@H]32
inactive: NCI-H322M lung 33.6% | HOP-62 NSCLC 32.2% | A549/ATCC NSCLC 17.2%
active: NCI-H23 lung -18.8% | NCI-H226 lung -58.1% | NCI-H460 lung -68.4% | HOP-92 NSCLC -41.9% | NCI-H522 lung -31.2% | 786-0 renal -8% | COLO 205 colon -70.2%

Cc1ccc(C(=O)Nc2ccc(-n3ccnc3)c(C(F)(F)F)c2)cc1C#Cc1cnc2cccnn12
active: NCI-H226 lung -52.4% | HOP-62 NSCLC -20.3% | HOP-92 NSCLC -14.1% | NCI-H522 lung -20%
inactive: NCI-H23 lung 13.3% | NCI-H322M lung 44.5% | NCI-H460 lung 18.8% | A549/ATCC NSCLC 28.8% | 786-0 renal 14% | COLO 205 colon 22.5%

C[C@@H]1CN(c2ccc3ncc(C#Cc4cncc(C(=O)Nc5ccc(CN6CCN(C)CC6)c(C(F)(F)F)c5)c4)n3n2)C[C@@H](C)O1
active: NCI-H23 lung -87.5% | NCI-H226 lung -86.3% | NCI-H322M lung -78.9% | HOP-62 NSCLC -59.8% | NCI-H460 lung -80% | HOP-92 NSCLC -87.7% | NCI-H522 lung -73.3% | A549/ATCC NSCLC -59% | 786-0 renal -95.9% | COLO 205 colon -77.7%
